The source of these data is the supplement of paper PMC10849652.

Of roughly 7,900 targets only a part is listed; those with a hit were picked by preference. About 0.6% of all pairs of compound and target were hits.

Sequence of UniProt O95819 (O95819 whole entry, looked up): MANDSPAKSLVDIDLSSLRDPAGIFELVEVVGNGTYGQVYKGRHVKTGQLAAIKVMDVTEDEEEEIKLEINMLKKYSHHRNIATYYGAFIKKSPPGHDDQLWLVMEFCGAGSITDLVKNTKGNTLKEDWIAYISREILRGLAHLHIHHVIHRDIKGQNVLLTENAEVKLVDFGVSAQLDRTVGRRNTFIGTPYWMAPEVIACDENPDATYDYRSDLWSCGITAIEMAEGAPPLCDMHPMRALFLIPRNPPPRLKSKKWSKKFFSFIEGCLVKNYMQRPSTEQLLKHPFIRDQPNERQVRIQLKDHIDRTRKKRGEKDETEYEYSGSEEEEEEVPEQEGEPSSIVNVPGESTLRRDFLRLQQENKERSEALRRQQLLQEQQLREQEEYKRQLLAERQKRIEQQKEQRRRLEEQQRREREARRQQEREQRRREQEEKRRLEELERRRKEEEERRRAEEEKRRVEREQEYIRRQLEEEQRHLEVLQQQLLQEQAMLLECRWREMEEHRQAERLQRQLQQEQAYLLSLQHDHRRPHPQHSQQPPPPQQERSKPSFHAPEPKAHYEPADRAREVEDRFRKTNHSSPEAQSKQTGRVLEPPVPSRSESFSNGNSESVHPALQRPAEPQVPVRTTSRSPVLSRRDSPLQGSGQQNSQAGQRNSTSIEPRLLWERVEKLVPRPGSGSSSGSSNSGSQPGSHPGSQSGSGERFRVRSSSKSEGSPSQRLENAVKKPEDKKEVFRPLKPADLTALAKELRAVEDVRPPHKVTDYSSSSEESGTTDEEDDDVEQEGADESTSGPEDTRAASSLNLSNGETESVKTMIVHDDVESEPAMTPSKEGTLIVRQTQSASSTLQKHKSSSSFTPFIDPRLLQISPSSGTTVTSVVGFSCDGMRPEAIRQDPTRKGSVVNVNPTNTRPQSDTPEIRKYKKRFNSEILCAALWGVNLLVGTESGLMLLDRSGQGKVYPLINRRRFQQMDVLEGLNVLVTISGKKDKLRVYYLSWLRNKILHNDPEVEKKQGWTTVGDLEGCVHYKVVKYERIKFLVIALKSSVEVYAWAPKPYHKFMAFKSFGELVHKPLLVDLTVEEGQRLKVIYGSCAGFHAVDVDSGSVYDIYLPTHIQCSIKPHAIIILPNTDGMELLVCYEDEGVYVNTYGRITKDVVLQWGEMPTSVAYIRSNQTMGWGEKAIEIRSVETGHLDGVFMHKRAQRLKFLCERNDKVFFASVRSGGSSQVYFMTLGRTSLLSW
Sequence of UniProt Q7L590 (Q7L590 whole entry, looked up): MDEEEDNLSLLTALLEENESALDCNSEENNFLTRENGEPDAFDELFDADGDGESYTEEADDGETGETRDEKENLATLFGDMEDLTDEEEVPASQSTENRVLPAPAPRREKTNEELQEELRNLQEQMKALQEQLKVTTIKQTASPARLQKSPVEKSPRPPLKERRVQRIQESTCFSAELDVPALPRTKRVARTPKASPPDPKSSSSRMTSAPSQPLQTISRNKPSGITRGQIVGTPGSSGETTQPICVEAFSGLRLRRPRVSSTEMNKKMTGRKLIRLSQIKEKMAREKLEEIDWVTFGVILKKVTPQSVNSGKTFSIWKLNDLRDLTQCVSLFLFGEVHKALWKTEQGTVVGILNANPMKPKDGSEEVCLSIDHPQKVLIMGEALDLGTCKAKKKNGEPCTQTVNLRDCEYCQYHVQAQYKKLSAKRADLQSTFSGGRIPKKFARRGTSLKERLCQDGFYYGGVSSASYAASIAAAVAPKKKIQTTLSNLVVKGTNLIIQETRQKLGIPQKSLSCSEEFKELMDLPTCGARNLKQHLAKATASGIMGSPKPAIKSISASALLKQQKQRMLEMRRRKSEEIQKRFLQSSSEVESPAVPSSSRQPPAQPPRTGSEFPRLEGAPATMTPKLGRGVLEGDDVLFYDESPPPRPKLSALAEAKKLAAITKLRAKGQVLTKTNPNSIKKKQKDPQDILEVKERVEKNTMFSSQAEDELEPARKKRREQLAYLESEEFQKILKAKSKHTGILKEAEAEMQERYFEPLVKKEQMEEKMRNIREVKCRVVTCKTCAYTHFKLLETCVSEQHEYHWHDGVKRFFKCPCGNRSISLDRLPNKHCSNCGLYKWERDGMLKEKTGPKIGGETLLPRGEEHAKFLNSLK
Sequence of UniProt Q12851 (Q12851 whole entry, looked up): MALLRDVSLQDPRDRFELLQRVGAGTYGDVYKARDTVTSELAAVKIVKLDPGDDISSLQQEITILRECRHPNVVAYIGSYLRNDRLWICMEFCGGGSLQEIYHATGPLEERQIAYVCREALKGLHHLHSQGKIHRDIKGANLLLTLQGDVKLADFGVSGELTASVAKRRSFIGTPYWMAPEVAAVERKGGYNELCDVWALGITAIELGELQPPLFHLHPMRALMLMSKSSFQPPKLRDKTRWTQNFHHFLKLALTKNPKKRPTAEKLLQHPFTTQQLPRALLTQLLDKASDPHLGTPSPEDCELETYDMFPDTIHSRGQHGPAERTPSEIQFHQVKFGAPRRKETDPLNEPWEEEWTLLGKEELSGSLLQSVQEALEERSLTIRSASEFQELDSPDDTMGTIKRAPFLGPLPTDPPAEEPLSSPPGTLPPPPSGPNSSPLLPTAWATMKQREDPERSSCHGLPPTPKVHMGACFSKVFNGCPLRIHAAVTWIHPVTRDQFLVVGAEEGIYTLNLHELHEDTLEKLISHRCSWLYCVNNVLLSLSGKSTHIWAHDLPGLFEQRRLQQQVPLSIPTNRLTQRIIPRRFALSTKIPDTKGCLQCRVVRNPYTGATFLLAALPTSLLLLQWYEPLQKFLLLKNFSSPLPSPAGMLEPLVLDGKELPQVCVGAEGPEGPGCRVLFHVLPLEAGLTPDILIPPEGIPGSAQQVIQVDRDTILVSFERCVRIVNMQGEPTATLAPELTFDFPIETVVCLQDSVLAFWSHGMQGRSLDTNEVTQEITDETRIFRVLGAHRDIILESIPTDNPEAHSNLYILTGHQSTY
Sequence of UniProt Q14680 (Q14680 whole entry, looked up): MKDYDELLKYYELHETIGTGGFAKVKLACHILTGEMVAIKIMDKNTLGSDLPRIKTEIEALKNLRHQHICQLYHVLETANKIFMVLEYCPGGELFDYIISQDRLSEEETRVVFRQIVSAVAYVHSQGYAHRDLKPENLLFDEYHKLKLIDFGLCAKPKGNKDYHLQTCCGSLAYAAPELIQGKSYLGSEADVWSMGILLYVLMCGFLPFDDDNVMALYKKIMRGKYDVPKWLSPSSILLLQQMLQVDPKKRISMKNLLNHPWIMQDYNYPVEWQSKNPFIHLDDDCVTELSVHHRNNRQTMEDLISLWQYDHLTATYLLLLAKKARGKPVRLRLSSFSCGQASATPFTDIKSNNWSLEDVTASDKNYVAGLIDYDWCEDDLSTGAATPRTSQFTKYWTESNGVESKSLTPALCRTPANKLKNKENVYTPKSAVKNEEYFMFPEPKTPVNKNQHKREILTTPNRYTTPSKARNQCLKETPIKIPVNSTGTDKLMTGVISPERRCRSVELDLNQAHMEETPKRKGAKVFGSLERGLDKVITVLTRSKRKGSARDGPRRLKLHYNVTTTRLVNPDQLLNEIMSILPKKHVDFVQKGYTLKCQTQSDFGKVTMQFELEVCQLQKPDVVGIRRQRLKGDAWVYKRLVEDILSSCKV
Sequence of UniProt P55082 (P55082 whole entry, looked up): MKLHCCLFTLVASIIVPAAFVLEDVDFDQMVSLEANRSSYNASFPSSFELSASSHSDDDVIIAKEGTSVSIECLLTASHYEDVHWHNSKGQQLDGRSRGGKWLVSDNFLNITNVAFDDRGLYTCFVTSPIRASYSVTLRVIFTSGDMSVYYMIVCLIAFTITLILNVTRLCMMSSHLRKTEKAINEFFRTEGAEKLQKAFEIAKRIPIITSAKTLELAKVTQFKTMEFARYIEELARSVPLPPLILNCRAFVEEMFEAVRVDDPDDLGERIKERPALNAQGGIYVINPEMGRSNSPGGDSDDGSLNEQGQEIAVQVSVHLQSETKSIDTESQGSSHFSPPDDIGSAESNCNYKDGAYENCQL
Sequence of UniProt Q9Y2E5 (Q9Y2E5 whole entry, looked up): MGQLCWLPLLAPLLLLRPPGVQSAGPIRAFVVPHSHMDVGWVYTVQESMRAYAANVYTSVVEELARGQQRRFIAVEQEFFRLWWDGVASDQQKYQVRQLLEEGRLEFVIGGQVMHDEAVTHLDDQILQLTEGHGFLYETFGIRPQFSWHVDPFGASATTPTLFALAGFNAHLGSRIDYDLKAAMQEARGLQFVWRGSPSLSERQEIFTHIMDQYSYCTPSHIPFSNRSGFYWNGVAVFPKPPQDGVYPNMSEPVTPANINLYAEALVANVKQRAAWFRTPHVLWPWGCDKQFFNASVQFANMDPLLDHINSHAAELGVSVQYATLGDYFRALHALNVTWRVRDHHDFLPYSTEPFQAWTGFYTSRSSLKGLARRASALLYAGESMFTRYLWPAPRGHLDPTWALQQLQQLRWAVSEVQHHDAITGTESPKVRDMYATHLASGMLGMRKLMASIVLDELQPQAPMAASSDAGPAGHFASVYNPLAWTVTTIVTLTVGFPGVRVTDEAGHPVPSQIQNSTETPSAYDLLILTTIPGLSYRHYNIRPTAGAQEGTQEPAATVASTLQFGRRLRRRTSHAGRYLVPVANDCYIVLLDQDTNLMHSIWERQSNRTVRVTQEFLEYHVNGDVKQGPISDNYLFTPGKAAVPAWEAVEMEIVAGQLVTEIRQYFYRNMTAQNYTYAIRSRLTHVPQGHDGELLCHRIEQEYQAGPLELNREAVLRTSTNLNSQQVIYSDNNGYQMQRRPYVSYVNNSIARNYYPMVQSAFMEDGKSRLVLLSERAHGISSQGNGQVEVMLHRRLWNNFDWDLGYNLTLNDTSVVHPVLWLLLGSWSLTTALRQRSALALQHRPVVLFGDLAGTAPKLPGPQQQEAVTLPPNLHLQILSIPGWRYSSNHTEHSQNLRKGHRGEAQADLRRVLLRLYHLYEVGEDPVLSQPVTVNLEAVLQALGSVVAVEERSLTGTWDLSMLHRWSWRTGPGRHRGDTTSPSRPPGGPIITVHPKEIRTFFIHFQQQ

Compound in one assay: C1=CC=C(C=C1)[C@H](COC2=CC3=C(C=C2)NC(=O)N3)NC(=O)C4=CC=CN(C4=O)CC5=CC(=C(C=C5)F)F
As to the kind of experiment: log2 fold change, soluble protein after heating vs DMSO (PISA); higher = thermal stabilisation; K562 cells, 10 uM, 30 min; active = over 0.2 and 3.5 SD of the protein, either way, in both replicates (recomputed). An outline of the steps: (§1)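 For each measurement, 10 μM compound was applied for 30 min to K562 cells at 2×10^6 cells/mL. Aliquots were heated for 3 min across 48°C-58°C, pooled, and extracted in PBS with 0.5% NP-40 at 4°C; the supernatant after 21,000xg for 90 min was soluble protein. This was quantified by TMTpro 16plex LC-MS/MS with channel sums equalised, and thermal stability was reported relative to control samples from duplicates, on a log2 fold-change scale.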
For MED12 isoform 2 (UniProt Q93074), the log2 fold change was -0.002 (inactive).
As to IP6K1 (UniProt Q92551), the log2 fold change was 0.053 (inactive).
The same measure, in the same setting: next, MAN2B2 (UniProt Q9Y2E5): 0.097 (inactive); IL10RB (UniProt Q08334): -0.081 (inactive).
Still for that read-out and setting: the figure for MELK (UniProt Q14680) is 0.044 (inactive).
The same measure, in the same setting: the figure for LRBA, A0A494BZW2 is 0.002 (inactive); for MCM10 (UniProt Q7L590) it is -0.04 (inactive).
With MGRN1 isoform 2 (UniProt O60291), the log2 fold change is -0.088 (inactive).
For MCOLN3 (UniProt Q8TDD5), the log2 fold change was -0.075 (inactive).
As to KCNK5 (UniProt O95279), the log2 fold change was -0.028 (inactive).
As to MFAP3 (UniProt P55082), the log2 fold change is 0.007 (inactive).
As to INTS5 (UniProt Q6P9B9), the log2 fold change was -0.091 (inactive).
Still for that read-out and setting: next, MAP4K2 (UniProt Q12851): -0.08 (inactive).

Compound in another assay: CC1=C(SC2=C1C(=N[C@H](C3=NN=C(N32)C)CC(=O)N)C4=CC=C(C=C4)Cl)C
Described as above. Summed up: as §1
Consider MAGED1 isoform 2 (UniProt Q9Y5V3), for which the log2 fold change is 0.031 (inactive).
Same read-out and setting: next, IP6K1 (UniProt Q92551): 0.059 (inactive).
On the same count and under the same terms, next, MAPRE3 isoform 2 (UniProt Q9UPY8): 0.033 (inactive); LYN isoform 2 (UniProt P07948): 0.018 (inactive); LRRFIP1 isoform 4 (UniProt Q32MZ4): -0.204 (inactive).
For MAML1 (UniProt Q92585), the log2 fold change is 0.018 (inactive).
Take MAP2K5 (UniProt Q13163): the log2 fold change is 0.053 (inactive).
On the same count and under the same terms, next, MELK (UniProt Q14680): -0.057 (inactive); LRBA, A0A494BZW2: 0.048 (inactive).
Same read-out and setting: the figure for KIF13A isoform 4 (UniProt Q9H1H9) is 0.031 (inactive); for IGFBP6 (UniProt P24592) it is 0.018 (inactive).
Still for that read-out and setting: next, MGRN1 isoform 2 (UniProt O60291): -0.004 (inactive); LSR isoform 3 (UniProt Q86X29): -0.073 (inactive).
With MED17 (UniProt Q9NVC6), the log2 fold change is -0.031 (inactive).
Same read-out and setting: next, KCNK5 (UniProt O95279): 0.114 (inactive); KIZ (UniProt Q2M2Z5): -0.082 (inactive).
The same measure, in the same setting: the figure for MFSD12 isoform 3 (UniProt Q6NUT3) is 0.026 (inactive); for IGFBP3 isoform 2 (UniProt P17936) it is -0.081 (inactive); for MAP4K4 isoform 6 (UniProt O95819) it is 0.177 (inactive).
On the same count and under the same terms, next, LUM (UniProt P51884): -0.05 (inactive).
As to LEPROT (UniProt O15243), the log2 fold change was -0.022 (inactive).
For the target ITGA2B (UniProt P08514), the log2 fold change was 0.022 (inactive).
Still for that read-out and setting: next, ING5 (UniProt Q8WYH8): 0.051 (inactive).
For the target IKZF1 (UniProt R9R4D9), the log2 fold change was 0.08 (inactive).
MAP4K2 (UniProt Q12851): the log2 fold change was 0.063 (inactive).

Compound in the next assay: CC1=C2C(=CC=C1)N=C(N(C2=O)C3=CC=CC=C3C)CN4C=NC5=C(N=CN=C54)N
The description is as above. Summed up:
as §1
As to MAGED1 isoform 2 (UniProt Q9Y5V3), the log2 fold change is 0.148 (inactive).
For LYN isoform 2 (UniProt P07948), the log2 fold change is -0.097 (inactive).
On to MAN2B2 (UniProt Q9Y2E5), for which the log2 fold change is 0.096 (inactive).
As to IL10RB (UniProt Q08334), the log2 fold change was -0.149 (inactive).
MAML1 (UniProt Q92585): the log2 fold change was 0.15 (inactive).
Consider KIF1B isoform 3 (UniProt O60333), for which the log2 fold change is -0.246 (inactive).
Still for that read-out and setting: the figure for ITPRID2 (UniProt P28290) is 0.106 (inactive).
On to MCM10 (UniProt Q7L590), for which the log2 fold change was 0.204 (inactive).
Still for that read-out and setting: next, IGFBP6 (UniProt P24592): 0.011 (inactive).
On the same count and under the same terms, next, MED17 (UniProt Q9NVC6): 0.038 (inactive); MFAP3 (UniProt P55082): 0.25 (inactive); IGFBP3 isoform 2 (UniProt P17936): 0.034 (inactive).
Still for that read-out and setting: the figure for MAP4K4 isoform 6 (UniProt O95819) is 0.049 (inactive); for LUM (UniProt P51884) it is 0.087 (inactive).
As for LSR (UniProt M0QZL9), the log2 fold change is 0.054 (inactive).
Consider ITGA2B (UniProt P08514), for which the log2 fold change was 0.112 (inactive).
In the case of INTS5 (UniProt Q6P9B9), the log2 fold change is 0.052 (inactive).

Compound in the next assay: Cc1sc2c(c1C)C(c1ccc(Cl)cc1)=N[C@@H](CC(=O)OC(C)(C)C)c1nnc(C)n1-2
The assay is described as above. An outline of the steps: as §1
Regarding MED12 isoform 2 (UniProt Q93074), the log2 fold change was -0.434 (inactive).
On the same count and under the same terms, the figure for IP6K1 (UniProt Q92551) is 0.194 (inactive).
MAPRE3 isoform 2 (UniProt Q9UPY8): the log2 fold change is 0.279 (inactive).
Same read-out and setting: next, MAN2B2 (UniProt Q9Y2E5): 0.074 (inactive); IL10RB (UniProt Q08334): 0.029 (inactive).
The same measure, in the same setting: the figure for MAPK11 (UniProt Q15759) is -0.014 (inactive).
Still for that read-out and setting: the figure for MELK (UniProt Q14680) is 0.197 (inactive).
On to LRBA, A0A494BZW2, for which the log2 fold change was 0.113 (inactive).
The same measure, in the same setting: the figure for MCM10 (UniProt Q7L590) is 0.032 (inactive).
As to MGRN1 isoform 2 (UniProt O60291), the log2 fold change is 0.036 (inactive).
On the same count and under the same terms, the figure for MAP3K20 isoform 2 (UniProt Q9NYL2) is -0.033 (inactive).
Regarding LSR isoform 3 (UniProt Q86X29), the log2 fold change was -0.067 (inactive).
The same measure, in the same setting: next, LRRCC1 (UniProt Q9C099): 0.046 (inactive); MCOLN3 (UniProt Q8TDD5): 0.039 (inactive); MED17 (UniProt Q9NVC6): 0.032 (inactive).
Still for that read-out and setting: the figure for MFAP3 (UniProt P55082) is -0.155 (inactive); for MFSD12 isoform 3 (UniProt Q6NUT3) it is -0.129 (inactive); for IGFBP3 isoform 2 (UniProt P17936) it is -0.083 (inactive).
As for MAP4K4 isoform 6 (UniProt O95819), the log2 fold change is -0.037 (inactive).
The same measure, in the same setting: next, LUM (UniProt P51884): 0.144 (inactive); LMNA isoform 2 (UniProt P02545): -0.033 (inactive); LEPROT (UniProt O15243): -0.235 (inactive).
Same read-out and setting: next, ITGA2B (UniProt P08514): 0.029 (inactive); ING5 (UniProt Q8WYH8): 0.036 (inactive).
As for IKZF1 (UniProt R9R4D9), the log2 fold change was 0.039 (inactive).
With INTS5 (UniProt Q6P9B9), the log2 fold change is 0.065 (inactive).
On the same count and under the same terms, next, MAP4K2 (UniProt Q12851): -0.057 (inactive).
